From PubChem BioAssay AID624352 (Sanford-Burnham Center for Chemical Genomics, 2012)
The whole screen tested about 360,000 compounds, of which about 2,600 (0.72%) were called active. The sample as a whole holds a higher share of actives than the screen did. Unmarked numbers belong to inactive results.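 Rule for the calls: active = inhibition of the luminescence signal of 40% or more relative to plate controls, in a single-dose primary screen at 18.75 µM; inactive = the rest.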

Assay: blockers of HIF-2a driven luciferase – luminescence, 786-0 RCC cells, primary screen (AID 624352)
Conditions: 786-0 RCC cells HIF-2a reporter, overnight, at 18.8 µM, stronger effect = higher value

Structure (SMILES)	inhibition
Cc1nnc(NC(=O)CSc2nccn2-c2cccc(C)c2C)s1	7.22%
COc1ccccc1-n1nnnc1S(=O)(=O)Cc1ccc(Cl)cc1	86% (active)
Cc1ccc(NNC(=O)c2cccs2)cc1Cl	-22.8%
NS(=O)(=O)c1cc2c(cc1Cl)NC(C(Cl)Cl)NS2(=O)=O (stereo not drawn)	2.3%
COc1ccccc1CN(C)c1nnnn1-c1ccccc1	15.6%
CCN1CCCC1CNC(=O)c1ccc2c(c1)NC(=O)/C(=C\c1ccccc1F)S2 (stereo not drawn)	-13.2%
Cc1nnnn1/C(=C\c1ccccc1)C(=O)OCC(=O)N1CC2(C)CC1CC(C)(C)C2 (stereo not drawn)	50.7% (active)
Cc1ccc(C2=NN(C(=O)CSc3nc(N)cc(N)n3)C(c3ccco3)C2)cc1 (stereo not drawn)	24.9%
NC(N)=Nc1nc(-c2ccccc2)c2cc(Cl)ccc2n1	41.9% (active)
c1c2c(cc3sc(N4CCCCC4)nc13)OCCO2	70.3% (active)
Cc1c(CCC(=O)O)c(=O)oc2cc3occ(-c4ccccc4)c3cc12	63.2% (active)
COC(=O)c1ccc(COC(=O)c2cnccn2)cc1	9.27%
CCOc1ccc(CNC(=O)C2CCCN(c3nnc(C)c4c(C)n(-c5ccccc5)nc34)C2)cc1 (stereo not drawn)	40.7% (active)
O=C1CCC(CCC(=O)N2CCCC(C(=O)c3ccc(Cl)cc3)C2)=NN1 (stereo not drawn)	-12.6%
O=C(NNC(=S)NCCCN1CCOCC1)c1ccncc1	9.32%
O=c1c2ccccc2cnn1Cc1n[nH]c(=S)n1-c1ccccc1F	13.1%
Cc1cccc(CS(=O)(=O)c2ncc(Cl)c(C(=O)Nc3ccc(F)cc3)n2)c1	86.1% (active)
CC(C)Cc1ccc(C(C)C(=N)N)cc1 (stereo not drawn)	25.6%
CC1CN(C(=O)COC(=O)c2cccc(NS(=O)(=O)c3ccccc3)c2)CC(C)O1 (stereo not drawn)	10.2%
O=C(NC1=CC(=O)c2ccccc2C1=O)c1ccccc1	92.9% (active)
CCN(C(=O)COC(=O)c1c(NC(C)=O)sc(C)c1C)C1CCS(=O)(=O)C1 (stereo not drawn)	12.6%
CSC1=N/C(=C\C=C\c2cccs2)C(=O)S1	-28.6%
NS(=O)(=O)c1ccc(CNC(=O)c2ccc(Cl)cc2[N+](=O)[O-])cc1	2.46%
COc1cccc(C(NC(C)=O)c2nc(-c3cnc4ccccc4c3)cs2)c1 (stereo not drawn)	-32.9%

Structure (SMILES)	inhibition
CC1CCc2c(c3ccccc3[nH]c2=O)O1 (stereo not drawn)	6.77%
Cc1ccc(OCCCC(=O)Nc2ccc3c(c2)OCCO3)cc1	1.79%
Cc1ccc(NC(=O)CCCNC(=O)c2ccc(Cl)cc2)cc1S(=O)(=O)N1CCOCC1	5.62%
O=c1cc(C(F)(F)F)[nH]c(=O)n1C1CCCCC1	3.85%
Cc1cc(C)c(S(=O)(=O)N2CCOCC2)cc1C	16.4%
COc1ccccc1C(=O)c1ccccc1C(=O)c1ccccc1	12%
COc1ccc(CN2CCn3ncc(C(=O)Nc4ccc(Cl)cc4Cl)c3C2=O)cc1	13.3%
O=C(CCC(=O)NNc1nc2ccccc2c2nc(-c3ccccc3)nn12)NCCCN1CCCC1=O	-19.4%
CCc1ccc(CNC(=O)C2CC(=O)N(CCc3ccc(C)cc3)C2)cc1 (stereo not drawn)	-8.53%
COc1cc(/C=N/NC(=O)Nc2ccccc2)ccc1OCCOc1ccccc1C	-9.55%
O=C(CCS(=O)(=O)c1ccccc1)NC1CCCC1	-146%
C[C@@H](NC(=O)[C@@H]1Cc2ccccc2CN1)C(=O)NC1CCCC1	-3.06%
CCCC(=O)N1CCN(c2nnc(-c3ccc(C)cc3)c3ccccc23)CC1	12.6%
O=C(CCl)Nc1cccc(CP(=O)(c2ccccc2)c2ccccc2)c1	44.2% (active)
Cc1ccc(C2=NN(C(=O)COc3ncnc4ccccc34)C(c3ccco3)C2)cc1 (stereo not drawn)	6.33%
Cc1ccc2[nH]c(C(=O)O)c(NC(=O)c3ccccc3[N+](=O)[O-])c2c1	13.4%
CC(=O)N(CN1C(=O)C2C3C=CC(C3)C2C1=O)c1cccc(Cl)c1 (stereo not drawn)	9.8%
O=C(CCN1C(=O)c2ccccc2C1=O)Nc1ccncc1	13.6%
CC(=O)NC1=NN(C(C)=O)C(C)(c2ccc(Cl)s2)S1 (stereo not drawn)	14.9%
CN(C)CCNC(=O)c1cccc(-c2cnc3c(NC=O)cc(-c4cccc(C(F)(F)F)c4)cn23)c1	79.2% (active)
O=c1c(-c2ccccc2Cl)c[nH]n1-c1ccccc1	-21.8%
Cc1c(CCC(=O)O)c(=O)oc2c(C)c(OCc3ccccc3Cl)ccc12	44.6% (active)
COCCn1c(SCC(=O)Nc2ccccc2F)nc2c(c1=O)SCC2	1.2%
O=C(Nc1ccccc1)c1nnsc1S(=O)(=O)c1ccc(Cl)cc1	55.9% (active)

Structure (SMILES)	inhibition
CN(C)CCn1c2c(c(SCC(=O)Nc3ccccc3C(F)(F)F)nc1=O)CCCC2	11.7%
CCOC(=O)c1c(C)[nH]c2c1-c1ccccc1C(=O)C2=O	96.1% (active)
Cc1ccc(S(=O)(=O)N(CC(=O)Nc2cccc([N+](=O)[O-])c2)Cc2ccc(Cl)cc2)cc1	8.15%
N#C/C(=C(\O)CCl)c1nnc2n1CCCCC2	-5.99%
COc1ccc(-c2oc3ncnc(NCCCO)c3c2-c2ccc(OC)cc2)cc1	40.9% (active)
O=C(CCCN1C(=O)C(c2ccccc2)Oc2cccnc21)Nc1ccccc1Br (stereo not drawn)	12.9%
COc1ccc(N2CCN(C(=O)COC(=O)c3cccc(S(=O)(=O)Nc4ccccc4OC)c3)CC2)cc1	12.6%
CCC(=O)N(Cc1cc2ccccc2[nH]c1=O)c1ccc(OC)cc1	20.9%
CN(C)C(=O)c1cccc(-c2cnc3c(NC=O)cc(-c4ccc(F)cc4)cn23)c1	9.01%
CN(C(=O)c1cccc(NC(=O)Cc2cccc(NC(=O)C3CCCN(C(=O)C4CC4)C3)c2)c1)C1CCC1 (stereo not drawn)	11.8%
COCCN(C(=O)CCC(=O)Nc1ccccn1)C(C(=O)NCCC(C)C)c1ccc(OC)cc1 (stereo not drawn)	12.7%
NCCCCCC(=O)N/N=C/c1ccc2nccnc2c1	7.39%
C[C@@H]1NC(=O)c2cc([N+](=O)[O-])cc(F)c2NCCC[C@@H](C(N)=O)NC(=O)[C@H](CC(N)=O)NC1=O	9.38%
O=C(Nc1ccc2c(c1)OCO2)C1CC1(Cl)Cl (stereo not drawn)	-154%
CO/N=C/CC(=O)c1ccc(OC)cc1	-11.6%
c1ccc(-n2cccc2)c(N2CCCCC2)c1	13.2%
Cc1ccc(-c2cnc(NC(=O)CCC(=O)N(C)Cc3ccccc3)n2C)cc1	-43.9%
N#CC1=C(N)OC2=C(C(=O)CCC2)C1C1CC=CCC1 (stereo not drawn)	-5.19%
CCOC(=O)C(=Cc1ccccc1)C(=O)c1ccccc1	86.9% (active)
Cc1nc(C(F)(F)F)ccc1C(=O)N1CCC1(C)C(=O)NS(=O)(=O)c1ccccc1 (stereo not drawn)	18.3%
CN(c1ccc(OCC(=O)NC2=NCCS2)cc1)S(=O)(=O)c1ccc(F)cc1	1.28%
Cc1cccc(C(=O)OC(C)C(=O)NC2CCCc3ccccc32)c1O (stereo not drawn)	3.74%
CCCCOC(=O)CNc1nnc(SCC(=O)OCC)[nH]c1=O	16.2%
CCOc1ccc(S(=O)(=O)N2CCC(C(=O)NCc3ccccn3)CC2)cc1Cl	19.5%

Structure (SMILES)	inhibition
Cc1cccc(NC(=O)C2CCCN(C(=O)NCc3ccccc3)C2)c1C (stereo not drawn)	0.73%
Cc1cccc2sc(N(CCCN(C)C)C(=O)CCS(=O)(=O)c3ccccc3)nc12	56.1% (active)
COCCNC(=O)c1ccc2c(c1)ncn2-c1ccc(C)c(Cl)c1	-31.7%
NC(=O)c1cc(S(=O)(=O)N2CCCC2)ccc1OCc1ccc(F)cc1	24%
O=C(c1ccc(Cl)c(S(=O)(=O)N2CCCCCC2)c1)N1CCN(c2ccc(O)cc2)CC1	11.3%
Fc1ccc2nc(-c3ccccc3)nc(SCc3nnc(-c4ccccc4)o3)c2c1	23.8%
CCCCc1c(-c2ccc(Cl)cc2)ncn1CCc1ccccc1OC	-111%
CCC/C(O)=C1\C(=O)CC(C)(C)CC1=Nc1ccccc1OC	10%
Cc1ccc(SCCC(=O)NC(C(C)C)C(C)C)cc1	23.2%
O=C(O)c1ccccc1OCc1ccccc1Cl	10%
O=C(NCCc1cccc(F)c1)C1CC(O)CN1C(=O)Nc1ccccc1 (stereo not drawn)	17.9%
CCN(Cc1ccccc1)C(=O)CN1C(=S)NC(C)(C)CC1C (stereo not drawn)	4.59%
CCCc1[nH]nc2c1C(C1CC=CCC1)C(C#N)=C(N)O2 (stereo not drawn)	52.3% (active)
CCNC(=O)C1(C)CCCN(C(=O)c2ccc3ccccc3n2)C1 (stereo not drawn)	3.52%
O=C(CN1C(=O)NC2(CCOc3ccccc32)C1=O)NCc1ccc(F)cc1 (stereo not drawn)	7.05%
C/C(=C\c1ccccc1)C1NC(=O)c2c(sc3c2CCCC3)N1 (stereo not drawn)	-140%
CCN(CC(=O)Nc1c(F)cccc1F)C(=O)c1ccc(-c2ccc(C(C)=O)cc2)o1	-53.4%
C/C(=C\C(=O)c1ccccc1)Nc1cccc(O)c1	-359%
CC(C)Cn1cnc2c(SCc3ccc(Cl)cc3)nc(N)nc21	-109%
CSc1nc(-c2ccccc2)nc(C(Cl)Cl)n1	77.8% (active)
Cc1ccc(Cc2cncc(O)c2)cc1S(=O)(=O)O	9.79%
